Assay results published in PubChem BioAssay AID1053173 (Broad Institute, 2014).
About 390 (26%) of roughly 1,500 compounds were called active. No rule for the calls is given here. The list is a sample of the results. Entries with a potency or affinity are not part of this list.

Biological target: Histone-lysine N-methyltransferase NSD2 (Homo sapiens) (UniProt O96028)
Test: blockers of NSD2 H4 peptide methylation – biochemical, AlphaScreen, cherry-picked samples, dose response (AID 1053173);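 also: 0% = neutral control wells and -100% = positive control wells on each plate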
Conditions: 120 min; series mostly up to 10 µM; activity change, negative = inhibition: at the top concentration

Chain of Histone-lysine N-methyltransferase NSD2 (Homo sapiens) (O96028 whole entry, looked up): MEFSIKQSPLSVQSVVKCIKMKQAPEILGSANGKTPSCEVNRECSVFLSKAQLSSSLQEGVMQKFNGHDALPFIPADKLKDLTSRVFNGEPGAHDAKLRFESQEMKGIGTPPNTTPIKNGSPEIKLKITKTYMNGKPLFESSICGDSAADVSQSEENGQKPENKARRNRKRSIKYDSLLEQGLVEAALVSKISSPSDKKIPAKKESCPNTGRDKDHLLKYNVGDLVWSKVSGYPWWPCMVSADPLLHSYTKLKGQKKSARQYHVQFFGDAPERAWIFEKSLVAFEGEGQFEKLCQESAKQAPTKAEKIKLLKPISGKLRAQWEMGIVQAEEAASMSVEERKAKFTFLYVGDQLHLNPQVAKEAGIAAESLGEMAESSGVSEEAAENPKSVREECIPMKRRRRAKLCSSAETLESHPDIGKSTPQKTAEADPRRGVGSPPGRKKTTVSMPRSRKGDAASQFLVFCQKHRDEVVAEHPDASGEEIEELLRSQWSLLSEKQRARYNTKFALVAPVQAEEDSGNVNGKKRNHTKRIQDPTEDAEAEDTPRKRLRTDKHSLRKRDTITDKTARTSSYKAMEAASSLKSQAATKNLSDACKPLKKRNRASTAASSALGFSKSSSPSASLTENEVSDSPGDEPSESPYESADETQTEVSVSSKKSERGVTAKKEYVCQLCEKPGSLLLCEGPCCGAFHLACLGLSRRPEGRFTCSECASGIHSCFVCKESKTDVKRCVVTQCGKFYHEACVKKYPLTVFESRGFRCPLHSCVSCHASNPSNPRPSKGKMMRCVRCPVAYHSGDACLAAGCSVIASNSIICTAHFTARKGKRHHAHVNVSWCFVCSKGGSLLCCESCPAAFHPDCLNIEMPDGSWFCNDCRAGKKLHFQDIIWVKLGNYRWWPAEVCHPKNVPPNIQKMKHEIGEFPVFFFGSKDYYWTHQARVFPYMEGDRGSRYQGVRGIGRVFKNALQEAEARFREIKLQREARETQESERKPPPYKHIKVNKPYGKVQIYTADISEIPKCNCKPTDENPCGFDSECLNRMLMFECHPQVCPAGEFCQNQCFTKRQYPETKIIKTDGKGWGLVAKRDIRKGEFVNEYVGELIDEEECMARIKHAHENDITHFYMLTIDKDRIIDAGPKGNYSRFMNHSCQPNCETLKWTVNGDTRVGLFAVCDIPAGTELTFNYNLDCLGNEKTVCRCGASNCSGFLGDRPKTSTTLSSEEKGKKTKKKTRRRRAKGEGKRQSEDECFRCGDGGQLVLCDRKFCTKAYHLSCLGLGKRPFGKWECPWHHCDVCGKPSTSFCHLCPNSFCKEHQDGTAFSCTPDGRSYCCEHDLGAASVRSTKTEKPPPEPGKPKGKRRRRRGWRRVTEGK

| Compound | activity change, negative = inhibition |
| --- | --- |
| O=C(O)c1cc(N/N=C/c2ccc3c(c2)OCO3)ccc1Cl | -0.549% (inactive) |
| O=c1cc(C=NNc2ccccc2)[nH]c(=O)[nH]1 | -4.13% (inactive) |
| Cc1noc(C)c1S(=O)(=O)N1CCN(S(=O)(=O)c2ccccc2C#N)CC1 | 4.24% (inactive) |
| CCCC(CCC(=O)Nc1cccc([N+](=O)[O-])c1)C(=O)O (centres undefined) | -0.707% (inactive) |
| COc1cc(C(=O)Oc2cccc(/C=N/NC(=O)c3cccnc3)c2)cc(OC)c1OC | -2.82% (inactive) |
| CNC(=S)NC(CC(=O)OC)c1ccc2c(c1)OCO2 (centres undefined) | 3.44% (inactive) |
| CC[n+]1c(/C=C/Nc2ccccc2)oc2ccccc21 | 0.086% (inactive) |
| Cc1cc(Cl)c(OCCN2C(=O)NC(C)(C)C2=O)c(Br)c1 | -0.445% (inactive) |
| COc1ccc(/C=C/C(=O)OCC(=O)NCC2CCCO2)cc1 (centres undefined) | 3.92% (inactive) |
| COc1ccccc1CN(Cc1cc2cc3c(cc2[nH]c1=O)OCCO3)Cc1nnnn1Cc1ccco1 | -4.86% (inactive) |
| CCOC(=O)CN(C(=O)COc1nc(-c2ccccc2)cc(C)c1C#N)c1ccccc1 | -0.665% (inactive) |
| COc1ccc(C(=O)Nc2ccc3[nH]ccc3c2)cc1OC | 4.26% (inactive) |
| COc1cc(N)c(C(=O)c2nccc3cc(OC)c(OC)cc23)cc1OC | -2.98% (inactive) |
| COc1ccc(C(=O)Cc2nnc(C)s2)cc1 | -1.01% (inactive) |
| C/C(=N/NC(=O)CCc1ccccc1)c1ccco1 | -2.07% (inactive) |
| Cc1ccccc1NC(=O)CN1CCC(C(=O)c2ccc3c(c2)OCCO3)CC1 | -2.43% (inactive) |
| COc1ccc(C2=NNC(c3cccs3)=Nc3ccc(OC)cc32)cc1 | -11.7% (inactive) |
| COc1ccc(-n2nnnc2-c2cnc(N3CCCC3)nc2C(F)(F)F)cc1 | 1.7% (inactive) |
| O=[N+]([O-])c1cc2ncccc2c2ncccc12 | -1.34% (inactive) |
| Cc1cc(C)n(-c2ncccc2[N+](=O)[O-])n1 | -2.95% (inactive) |
| COc1ccc(/C=C(\C#N)C(=O)N2COCC2(C)C)cc1 | -1.43% (inactive) |
| COc1ccc(NC(=O)CN(C)S(=O)(=O)c2ccc(C)cc2)c([N+](=O)[O-])c1 | -2.22% (inactive) |

| Compound | activity change, negative = inhibition |
| --- | --- |
| C=CCc1cccc2cc(C(=O)Nc3ccc(NC(C)=O)cc3)c(=O)oc12 | 0.142% (inactive) |
| COC(=O)c1cc(NC(=O)Nc2cc(OC)ccc2OC)cc(C(=O)OC)c1 | 0.332% (inactive) |
| N=C1/C(=C\c2ccc(Br)o2)C(=O)N=C2SC(CC(=O)N3CCCCC3)=NN12 | -4.58% (inactive) |
| COc1ccc(/C=C2\N=C(C(C)(C)C)OC2=O)c(OC)c1 | -1.37% (inactive) |
| O=C(c1ccccc1F)N(Cc1cccs1)C1CCS(=O)(=O)C1 (centres undefined) | -3.94% (inactive) |
| Cc1ccc(C(=O)Nc2ccc(Cl)cc2C(F)(F)F)c(Cl)c1 | 0.435% (inactive) |
| CCC1=[N+]([O-])C(C)(/C(C)=N\O)N(O)C1(C)C (centres undefined) | 3.64% (inactive) |
| COc1cc(NC(=O)c2[nH]c(C)c(C(C)=O)c2C)cc(OC)c1OC | -2.22% (inactive) |
| COc1ccc(C2SCCN2S(=O)(=O)c2ccccc2)cc1 (centres undefined) | 1.06% (inactive) |
| COc1ccc(NC(=O)C2Cc3c(-c4ccc(Cl)cc4)ccnc3O2)cc1 (centres undefined) | 4.33% (inactive) |
| O=C(O)CC1S/C(=N/N=C/c2ccc(-c3ccccc3[N+](=O)[O-])o2)NC1=O (centres undefined) | -2.32% (inactive) |
| CCN1C(=O)/C(=C\c2ccc(-c3ccc([N+](=O)[O-])cc3OC)o2)SC1=Nc1cccc(C(=O)O)c1 | -11.5% (inactive) |
| Nc1ccc2c(c1)OCCOCCOCCOCCOCCO2 | 0.815% (inactive) |
| CCCOc1ccc(C(C)=O)cc1CC(C(N)=O)C(N)=O | -1.92% (inactive) |
| COc1ccc2c(c1)Cc1sc(NC(=O)c3ccccc3)nc1-2 | -2.64% (inactive) |
| NC(=O)c1nsc(C(=O)N(c2ccccc2)C(C(=O)NCC2CCCO2)c2ccc3ncccc3c2)c1N (centres undefined) | 0.907% (inactive) |
| CCOC(=O)C1CCCN(C(=O)c2ccc(S(=O)(=O)Nc3ccccc3OC)cc2)C1 (centres undefined) | 4.12% (inactive) |
| O=C(Nc1ccc(S(=O)(=O)Nc2ncccn2)cc1)C1CC(=O)N(c2ccc(Cl)cc2)C1 (centres undefined) | -2.03% (inactive) |
| O=C(NCCc1ccccn1)C1CCCN1S(=O)(=O)c1ccc(Cl)cc1 (centres undefined) | 2.82% (inactive) |
| Cn1c(SCC(=O)Nc2ccc3c(c2)OCCO3)nnc1-c1ccncc1 | -2.11% (inactive) |
| CCOC(=O)c1cccc(P(C)(C)=O)c1 | -1.87% (inactive) |
| COc1ccccc1NC(=O)c1ccc(NC(=O)C2COc3ccccc3O2)cc1 (centres undefined) | -1.04% (inactive) |

| Compound | activity change, negative = inhibition |
| --- | --- |
| C=CC[n+]1c(-c2ccc(Cl)cc2Cl)csc1Nc1c(C)n(C)n(-c2ccccc2)c1=O | -13.5% (inactive) |
| CCN(C(=S)Nc1cccnc1)c1cccc2ccccc12 | -3.41% (inactive) |
| S=C(Nc1cccnc1)Nc1cccc2cnccc12 | -0.94% (inactive) |
| O=c1c2ccccc2nnn1CSc1nc2ccccc2c(=O)n1CCCO | 1.38% (inactive) |
| O=C(NC(=S)Nc1ccccc1N1CCCC1)c1ccco1 | -10.3% (inactive) |
| Cc1cc2c(OCC(O)CNC3CCCCC3)cccc2[nH]1 (centres undefined) | -6.61% (inactive) |
| CC1=CS(=O)(=O)CC1Sc1ncn[nH]1 (centres undefined) | -1.01% (inactive) |
| COc1cccc(CNc2cccc3cccnc23)c1O | -0.684% (inactive) |
| Oc1ccc(CNc2ccccc2O)cc1 | -2.41% (inactive) |
| Cc1ccccc1N(C(=O)c1snc(C(N)=O)c1N)C(C)C(=O)NC1CCCCC1 (centres undefined) | 0.295% (inactive) |
| CC(=O)Nc1ccc(NCc2ccc(C)s2)cc1 | 1.27% (inactive) |
| CCOc1c(O)ccc(/C=C2\SC(=S)NC2=O)c1[N+](=O)[O-] | -7.61% (inactive) |
| Cc1ccc(Cl)c(OCC(=O)Nc2cc(S(=O)(=O)N3CCOCC3)ccc2N2CCCC2)c1 | 1.64% (inactive) |
| COc1ccc(CN(C(=O)CN2C(=O)NC3(CCC(C)CC3)C2=O)C(C)Cc2cccs2)cc1 (centres undefined) | -1.57% (inactive) |
| c1ccc(-c2nc(N3CCOCC3)c3ccccc3n2)nc1 | -3.18% (inactive) |
| CCc1nnc(NC(=O)COc2ccc3c(c2)OCO3)s1 | -3.47% (inactive) |
| CN1CCCCc2c1nc1ccccc1c2N (tested in a mixture with another compound) | -14% (inactive) |
| COc1cc(/C=C/C(=O)OCC(=O)NNC(=O)c2cc(Cl)ccc2OC)ccc1O | 3.64% (inactive) |
| Cc1cc(OCC(=O)Nc2ccccc2N2CCCCC2)ccc1C(C)C | 2.21% (inactive) |
| FC(F)(F)c1ccc(N/N=C/c2cccnc2)nc1 | -1.15% (inactive) |
| COc1ccccc1/C=N/Nc1cc(C)nc(N2CCOCC2)n1 | 11.2% (inactive) |
| N#Cc1cc(-c2ccccc2)cnc1Sc1ccc(Cl)cc1 | 6.46% (inactive) |

| Compound | activity change, negative = inhibition |
| --- | --- |
| CN1CC2(Cc3c1ccc1ccccc31)C(=O)OC(C)(C)OC2=O | -0.443% (inactive) |
| Cc1cc(=O)cc(C)n1-c1ccc(O)cc1 | -3% (inactive) |
| CC1=NOC(=O)/C1=C\c1ccc(-c2ccc(Cl)c(C(=O)O)c2)o1 | -10.8% (inactive) |
| CSc1ncccc1C(=O)OCC(=O)N1CC2(C)CC1CC(C)(C)C2 (centres undefined) | -1.03% (inactive) |
| Cn1c(=O)cc(SCC(=O)N2CCOCC2)c2ccc(Cl)cc21 | -0.94% (inactive) |
| O=S(=O)(Nc1nc(-c2ccco2)c(-c2ccco2)s1)c1ccc(F)cc1F | -6.56% (inactive) |
| O=C(COC(=O)c1cc(S(=O)(=O)N2CCOCC2)ccc1F)c1ccc[nH]1 | -2.3% (inactive) |
| CCN(CC)C(=O)c1cc([N+](=O)[O-])cc2c1-c1ccc([N+](=O)[O-])cc1C2=C(C#N)C#N | -6.91% (inactive) |
| CC(=O)c1cc(-c2ccccc2)n(CC(=O)NC2CCCCC2)c1C | -3.33% (inactive) |
| COc1ccc(-c2c3c(nc4sc(C(=O)Nc5cc(C)on5)c(N)c24)CCC3)cc1 | 12.8% (inactive) |
| N=C1SCC(=O)N1c1ncc(Cc2cccc(Cl)c2)s1 | 4.23% (inactive) |
| Cc1cccc(OCCC(=O)Nc2ccccc2C(N)=O)c1 | -0.179% (inactive) |
| CCOC(=O)c1cc(-c2ccc(F)cc2)nc2c1c(=O)[nH]c(=O)n2Cc1ccccc1 | 6.15% (inactive) |
| COC(=O)c1c(SCC(=O)Nc2ccc(C)c(C)c2)nc(=O)[nH]c1C | -3.37% (inactive) |
| CCOC(=O)c1c(C)[nH]c(C)c1C(=O)COC(=O)[C@@H]1CCCN1S(=O)(=O)c1ccc(Cl)cc1 | -6.9% (inactive) |
| CCn1cnc2c1c(=O)n(CC(=O)O)c(=O)n2Cc1ccccc1 | -4.49% (inactive) |
| Cc1c(C)n(Cc2ccccc2)c2ccc(C(=O)OCCCN(C)C)cc12 | -4.55% (inactive) |
| Cc1cc(=O)n(Cc2ccccc2)c(O)c1C#N | -1.83% (inactive) |
| COc1ccc(S(=O)(=O)N(C)CC(=O)NCCN2CCOCC2)cc1Cl | -0.151% (inactive) |
| c1ccc(CCN2CN=C(Nc3nc4ccccc4s3)NC2)cc1 | -2.52% (inactive) |
| O=C1CC2(CCCCC2)CC(=O)N1CCc1ccccc1 | -2.82% (inactive) |
| Nc1ccc(N=Nc2ccccc2O)c(N)c1 | -12.8% (inactive) |

| Compound | activity change, negative = inhibition |
| --- | --- |
| O=C(OCc1ccc(Cl)c(Cl)c1)c1cccnc1Cl | -0.016% (inactive) |
| CCN1CCN(CCCNC(=O)c2ccc3c(c2)NC(=O)/C(=C\c2cccc(C)c2)S3)CC1 | -3.33% (inactive) |
| O=C(CN1CCOCC1)Nc1ccc(Oc2ccccc2)cc1 | -1.22% (inactive) |
| O=C(O)C=C1C2CC3CC(C2)CC1C3 | -2.4% (inactive) |
| COC(=O)CC1=NN(c2ccc(OC)cc2)C(=O)/C1=C\c1ccc(Cl)cc1 | -0.285% (inactive) |
| Nc1nonc1C(=O)N/N=C/c1cc2c(cc1[N+](=O)[O-])OCO2 | -2.99% (inactive) |
| CC(C)(C)C(=O)NC1CC2CCCC(C1)N2C(=O)Nc1ccc(Cl)cc1 (centres undefined) | 4.82% (inactive) |
| COc1ccc2c(C#N)c3ccccn3c2c1 | -2.94% (inactive) |
| COc1ccc(-c2cn[nH]c2N)cc1 | 4.01% (inactive) |
| CN(C)CCCN1C(=O)c2cccc3c([N+](=O)[O-])ccc(c23)C1=O | -14.9% (inactive) |
| COc1ccc(NS(=O)(=O)c2cccc(C(=O)N3CCCCCC3)c2)cc1 | -3.61% (inactive) |
| O=C1CC(=O)Nc2cc(S(=O)(=O)Nc3ccc(Cl)c(C(F)(F)F)c3)ccc2N1 | 0.666% (inactive) |
| CC(=O)NC1=NN(C(C)=O)C(C)(c2cccc([N+](=O)[O-])c2)S1 (centres undefined) | -1.79% (inactive) |
| CCOC(=O)C1(C)CCCN1C(=O)c1cccc(F)c1 (centres undefined) | 1.47% (inactive) |
| CC1(CC(=O)N/N=C/c2cc([N+](=O)[O-])c(O)cc2O)OCCO1 | -0.127% (inactive) |
| Cc1cc(NC(=O)COC(=O)c2cccc(S(=O)(=O)N3CCOCC3)c2)no1 | 2.01% (inactive) |
| O=C(CNc1ccc(F)cc1)N/N=C/c1c(O)ccc2ccccc12 | 3% (inactive) |
| O=C(CSc1nc(-c2ccccc2)c(-c2ccccc2)o1)Nc1nnc(-c2ccccc2)s1 | -2.84% (inactive) |
| C/C(=N\NC(=O)CSc1nc2ccccc2o1)c1ccc(O)cc1 | 2.05% (inactive) |
| C=CCn1c(-c2ccc(OC)cc2)nc2nc3ccccc3nc21 | -2.2% (inactive) |
| O=c1[nH]c(CN2CCOCC2)nc2cc(Cl)ccc12 | 0.642% (inactive) |
